Experimental findings from ChEMBL document CHEMBL3988442, “University of Dundee, Small-Polar-MMV Screening Library” (2021) are described below.

Holding throughout (parameters): scale not given: direction of the effect not stated beside the values
Experiment [1] deals with Protein translocase subunit SecA (Escherichia coli (strain K12)) (UniProt P10408). Description: Assay to Identify E. coli SecA ATPase Inhibitors. The experiment is classed as functional. To be noted: 30 µM.
The target in experiment [2] is T1, Ubiquitin-activating enzyme e1, putative (Leishmania donovani (strain BPK282A1)) (UniProt E9BSI1).
T1 sequence (whole entry): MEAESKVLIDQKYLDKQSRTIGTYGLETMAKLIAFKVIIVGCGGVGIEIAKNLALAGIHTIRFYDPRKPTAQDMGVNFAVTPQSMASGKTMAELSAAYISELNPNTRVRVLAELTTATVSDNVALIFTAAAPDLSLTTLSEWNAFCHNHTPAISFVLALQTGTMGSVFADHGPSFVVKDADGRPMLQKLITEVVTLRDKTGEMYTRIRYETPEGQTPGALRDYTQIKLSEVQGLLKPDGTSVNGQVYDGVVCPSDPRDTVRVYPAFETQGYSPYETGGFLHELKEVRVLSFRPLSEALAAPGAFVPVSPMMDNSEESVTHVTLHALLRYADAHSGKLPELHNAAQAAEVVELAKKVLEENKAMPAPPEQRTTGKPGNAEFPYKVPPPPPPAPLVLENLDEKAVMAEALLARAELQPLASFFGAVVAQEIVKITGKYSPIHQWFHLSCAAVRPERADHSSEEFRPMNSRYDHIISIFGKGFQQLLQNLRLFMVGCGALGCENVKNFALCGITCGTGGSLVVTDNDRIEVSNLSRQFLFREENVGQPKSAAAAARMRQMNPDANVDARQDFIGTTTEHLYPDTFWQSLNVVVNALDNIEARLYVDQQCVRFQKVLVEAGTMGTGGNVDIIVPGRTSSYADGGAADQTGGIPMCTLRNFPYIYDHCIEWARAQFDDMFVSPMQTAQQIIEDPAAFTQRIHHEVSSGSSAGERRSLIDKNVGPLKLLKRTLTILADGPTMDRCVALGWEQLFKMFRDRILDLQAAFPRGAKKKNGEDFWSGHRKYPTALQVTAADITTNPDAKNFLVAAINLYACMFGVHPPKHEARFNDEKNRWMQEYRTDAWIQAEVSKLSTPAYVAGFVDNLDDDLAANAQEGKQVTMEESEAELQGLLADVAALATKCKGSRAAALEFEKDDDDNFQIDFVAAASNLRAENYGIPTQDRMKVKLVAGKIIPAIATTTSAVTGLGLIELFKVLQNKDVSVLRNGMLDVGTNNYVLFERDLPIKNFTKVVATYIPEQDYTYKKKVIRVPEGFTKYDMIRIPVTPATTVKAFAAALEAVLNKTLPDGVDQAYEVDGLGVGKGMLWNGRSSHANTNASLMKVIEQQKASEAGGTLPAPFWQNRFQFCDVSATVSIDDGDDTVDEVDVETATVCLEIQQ
Description: Leishmania donovani Ubiquitin Activating Enzyme (LdE1). The experiment is classed as functional. To be noted: 30 µM.

Experiment [3] concerns the target AMP-activated protein kinase, AMPK (Homo sapiens) (UniProt P54646+O43741+P54619+Q9UGJ0+Q9Y478+Q13131+Q9UGI9). The experiment can be described thus: AMP-dependent Kinase enzyme assay. An in vitro enzyme assay that detects ADP turnover that is directly proportional to AMPK activity. This uses naive AMPK that is activated during the assay with MK-8722. In kind it is functional. To be noted: 30 µM.

Experiment [4] has as its target Sialic acid-binding Ig-like lectin 9 (Homo sapiens) (UniProt Q9Y336). Description: Hs-Siglec9 ALPHAscreen SOP 20170721. As to conditions: 10 µM.
A further experiment concerns Trypanosoma cruzi. The experiment can be described thus: Trypanosoma cruzi phosphomannomutase and mannose-1-phosphate guanylyltransferase assay. In kind it is functional. To be noted: 10 µM.
Experiment [5] addresses T2, Arginase-2, mitochondrial (Homo sapiens) (UniProt P78540).
T2 sequence (whole entry): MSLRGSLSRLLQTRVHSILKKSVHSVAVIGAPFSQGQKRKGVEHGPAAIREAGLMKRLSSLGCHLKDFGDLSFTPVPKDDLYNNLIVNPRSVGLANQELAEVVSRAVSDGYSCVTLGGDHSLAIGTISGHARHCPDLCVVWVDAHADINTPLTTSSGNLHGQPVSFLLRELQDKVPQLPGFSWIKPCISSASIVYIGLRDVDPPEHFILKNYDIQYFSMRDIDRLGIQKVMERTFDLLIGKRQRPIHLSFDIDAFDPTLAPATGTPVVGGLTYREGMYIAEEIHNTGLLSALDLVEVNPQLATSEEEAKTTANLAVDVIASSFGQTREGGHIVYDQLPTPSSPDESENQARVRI
Description: in vitro enzyme assay to detect the production of urea directly proportional to the activity of Arginase II. Also: in the data most compounds retested in dose-response had high values. In kind it is functional. As to conditions: 33.3 µM.

In experiment [6] the target is T3, Proteasome subunit beta (Trypanosoma cruzi) (UniProt O96673).
T3 sequence (whole entry): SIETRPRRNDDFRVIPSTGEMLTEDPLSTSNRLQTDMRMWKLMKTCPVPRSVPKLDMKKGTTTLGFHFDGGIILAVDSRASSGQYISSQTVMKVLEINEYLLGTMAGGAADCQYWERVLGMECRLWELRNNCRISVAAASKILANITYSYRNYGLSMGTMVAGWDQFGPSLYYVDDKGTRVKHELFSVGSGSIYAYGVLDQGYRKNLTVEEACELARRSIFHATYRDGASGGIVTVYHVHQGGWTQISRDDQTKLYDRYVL
The experiment can be described thus: Trypanosoma cruzi proteasome chymotrypsin-like activity (TcProtChymo) assay. Also: in the data most compounds retested in dose-response had high values. As to conditions: 9.37 µM. In kind it is functional.

For another experiment, the species on record is Homo sapiens. Description: To identify inhibition of the IFN signalling (Jak-Stat) pathway via expression of an eGFP reporter gene under the control of an IFN-stimulated response element (ISRE) containing MxA promoter. The experiment is classed as functional. To be noted: 30 µM. In general terms: A reporter such as luciferase makes a cellular process visible.

Experiment [7] has as its target T4, Tyrosyl-tRNA synthetase, putative (Trypanosoma cruzi (strain CL Brener)) (UniProt Q4DSP6).
T4 sequence (whole entry): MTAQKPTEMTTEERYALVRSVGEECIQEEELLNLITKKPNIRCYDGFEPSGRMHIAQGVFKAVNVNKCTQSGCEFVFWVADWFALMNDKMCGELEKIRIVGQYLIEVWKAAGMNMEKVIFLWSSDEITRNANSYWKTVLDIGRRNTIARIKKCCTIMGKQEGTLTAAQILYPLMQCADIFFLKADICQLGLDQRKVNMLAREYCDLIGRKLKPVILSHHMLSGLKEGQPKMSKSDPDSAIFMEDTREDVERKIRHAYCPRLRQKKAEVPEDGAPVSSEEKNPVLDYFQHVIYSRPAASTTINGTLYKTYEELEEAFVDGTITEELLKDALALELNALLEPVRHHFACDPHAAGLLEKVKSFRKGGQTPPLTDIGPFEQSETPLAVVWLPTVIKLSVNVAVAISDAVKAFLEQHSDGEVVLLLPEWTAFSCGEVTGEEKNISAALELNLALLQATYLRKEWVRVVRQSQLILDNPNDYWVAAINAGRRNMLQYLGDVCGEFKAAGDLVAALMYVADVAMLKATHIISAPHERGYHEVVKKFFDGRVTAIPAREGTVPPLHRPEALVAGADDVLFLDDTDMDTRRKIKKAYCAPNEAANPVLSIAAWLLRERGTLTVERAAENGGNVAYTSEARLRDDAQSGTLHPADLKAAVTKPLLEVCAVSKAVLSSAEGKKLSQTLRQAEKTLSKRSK
Description: Trypanosoma cruzi tyrosyl tRNA synthetase (TcYRS) _High Tyrosine SOP. Also: in the data most compounds retested in dose-response had high values. The experiment is classed as functional. To be noted: 30 µM.

Experiment [8] deals with T4, Tyrosyl-tRNA synthetase, putative (Trypanosoma cruzi (strain CL Brener)). Description: Trypanosoma cruzi tyrosyl tRNA synthetase (TcYRS) SOP. In kind it is functional. To be noted: 30 µM.
The target in experiment [9] is Chromo domain-containing protein 1 (Saccharomyces cerevisiae (strain ATCC 204508 / S288c) (Baker's yeast)) (UniProt P32657). The experiment can be described thus: ScCHD-1 Enzyme Inhibition Assay. Also: in the data most compounds retested in dose-response had high values. The experiment is classed as functional. To be noted: 30 µM.

Each structure is given as a SMILES string. For some of these results: Measured potencies and affinities stand elsewhere.

Chain of Protein translocase subunit SecA (Escherichia coli (strain K12)) (P10408 whole entry): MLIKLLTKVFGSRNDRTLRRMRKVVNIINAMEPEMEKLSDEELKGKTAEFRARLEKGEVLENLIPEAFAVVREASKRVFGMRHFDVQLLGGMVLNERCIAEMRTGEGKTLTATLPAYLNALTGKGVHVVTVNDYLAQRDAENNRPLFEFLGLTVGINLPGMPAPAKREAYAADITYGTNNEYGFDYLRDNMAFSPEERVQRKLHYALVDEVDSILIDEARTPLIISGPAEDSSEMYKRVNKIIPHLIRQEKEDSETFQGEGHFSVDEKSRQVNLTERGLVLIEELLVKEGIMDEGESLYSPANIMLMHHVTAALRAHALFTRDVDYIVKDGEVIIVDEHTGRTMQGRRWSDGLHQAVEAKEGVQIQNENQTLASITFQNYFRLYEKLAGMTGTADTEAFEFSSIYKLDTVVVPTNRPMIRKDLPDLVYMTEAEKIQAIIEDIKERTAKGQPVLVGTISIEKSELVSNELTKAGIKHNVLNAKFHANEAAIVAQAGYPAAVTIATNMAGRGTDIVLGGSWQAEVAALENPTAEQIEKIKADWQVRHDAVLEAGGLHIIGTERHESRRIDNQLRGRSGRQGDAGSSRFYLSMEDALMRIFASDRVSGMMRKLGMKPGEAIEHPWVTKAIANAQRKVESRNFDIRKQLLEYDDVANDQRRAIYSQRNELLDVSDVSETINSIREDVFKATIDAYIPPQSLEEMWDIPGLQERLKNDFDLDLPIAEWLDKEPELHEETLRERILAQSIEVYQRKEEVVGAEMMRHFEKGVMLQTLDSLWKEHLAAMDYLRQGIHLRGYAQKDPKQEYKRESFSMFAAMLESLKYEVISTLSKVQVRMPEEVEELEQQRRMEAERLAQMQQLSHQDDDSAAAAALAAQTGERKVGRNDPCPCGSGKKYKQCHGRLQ
Chain of Chromo domain-containing protein 1 (Saccharomyces cerevisiae (strain ATCC 204508 / S288c) (Baker's yeast)) (P32657 whole entry, the tested form may be a part): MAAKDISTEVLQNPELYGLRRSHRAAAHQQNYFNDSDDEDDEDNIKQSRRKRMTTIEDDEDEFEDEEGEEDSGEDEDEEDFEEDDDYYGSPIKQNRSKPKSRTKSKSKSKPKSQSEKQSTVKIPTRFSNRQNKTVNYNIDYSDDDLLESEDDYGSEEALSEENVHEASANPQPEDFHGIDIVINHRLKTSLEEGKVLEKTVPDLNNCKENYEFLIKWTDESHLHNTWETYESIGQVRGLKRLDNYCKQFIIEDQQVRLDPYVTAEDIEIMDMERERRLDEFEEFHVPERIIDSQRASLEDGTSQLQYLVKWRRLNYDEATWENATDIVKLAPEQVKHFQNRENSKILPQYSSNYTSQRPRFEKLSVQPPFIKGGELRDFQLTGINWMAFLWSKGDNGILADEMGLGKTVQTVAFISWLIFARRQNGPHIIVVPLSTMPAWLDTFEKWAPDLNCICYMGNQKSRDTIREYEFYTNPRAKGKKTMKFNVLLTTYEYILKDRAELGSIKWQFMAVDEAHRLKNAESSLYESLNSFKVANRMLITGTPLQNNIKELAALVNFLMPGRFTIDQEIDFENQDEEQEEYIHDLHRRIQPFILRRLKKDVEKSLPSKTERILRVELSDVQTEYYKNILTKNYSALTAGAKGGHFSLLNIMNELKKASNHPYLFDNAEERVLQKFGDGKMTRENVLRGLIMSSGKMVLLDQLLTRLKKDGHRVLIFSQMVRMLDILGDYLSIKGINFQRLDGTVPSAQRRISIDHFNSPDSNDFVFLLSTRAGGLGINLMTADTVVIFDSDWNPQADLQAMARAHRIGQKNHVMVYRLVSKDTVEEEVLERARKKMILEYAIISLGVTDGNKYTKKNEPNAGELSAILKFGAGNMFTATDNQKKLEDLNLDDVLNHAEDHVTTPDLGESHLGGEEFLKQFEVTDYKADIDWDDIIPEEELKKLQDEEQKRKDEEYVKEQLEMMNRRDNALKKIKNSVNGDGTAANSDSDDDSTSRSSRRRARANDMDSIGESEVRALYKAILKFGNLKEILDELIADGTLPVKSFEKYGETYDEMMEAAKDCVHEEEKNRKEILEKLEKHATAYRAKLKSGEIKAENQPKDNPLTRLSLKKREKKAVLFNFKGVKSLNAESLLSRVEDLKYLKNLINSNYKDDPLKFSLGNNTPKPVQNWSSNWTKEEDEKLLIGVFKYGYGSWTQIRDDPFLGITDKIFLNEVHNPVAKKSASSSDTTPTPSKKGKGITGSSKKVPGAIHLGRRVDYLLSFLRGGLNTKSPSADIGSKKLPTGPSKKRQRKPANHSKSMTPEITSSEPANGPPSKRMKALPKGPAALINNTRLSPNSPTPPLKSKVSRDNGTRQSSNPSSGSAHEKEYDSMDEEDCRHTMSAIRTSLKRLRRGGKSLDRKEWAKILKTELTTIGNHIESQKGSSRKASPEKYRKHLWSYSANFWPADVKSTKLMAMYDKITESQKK
Chain of Sialic acid-binding Ig-like lectin 9 (Homo sapiens) (Q9Y336 whole entry): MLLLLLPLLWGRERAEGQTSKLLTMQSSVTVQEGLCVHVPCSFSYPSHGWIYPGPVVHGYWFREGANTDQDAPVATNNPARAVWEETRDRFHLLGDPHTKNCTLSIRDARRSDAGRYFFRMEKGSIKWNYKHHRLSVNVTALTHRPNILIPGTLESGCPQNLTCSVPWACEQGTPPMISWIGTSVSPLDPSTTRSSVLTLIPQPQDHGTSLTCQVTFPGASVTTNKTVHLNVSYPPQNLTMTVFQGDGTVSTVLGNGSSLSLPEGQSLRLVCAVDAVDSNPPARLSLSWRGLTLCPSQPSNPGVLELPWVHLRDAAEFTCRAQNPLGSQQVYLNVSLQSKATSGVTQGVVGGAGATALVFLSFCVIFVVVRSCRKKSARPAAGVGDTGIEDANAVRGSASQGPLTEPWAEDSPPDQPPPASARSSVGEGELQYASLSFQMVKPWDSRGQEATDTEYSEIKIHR

As to `CC(C)c1nc(C2CCCN(C(=O)CCCn3cncn3)C2)no1` (stereo unspecified), the Percent Effect is -4.23% in experiment [1]; 21.6% in experiment [2]; -6.76% in experiment [3]; 9.76% in experiment [4]; 2.36% in the experiment with Trypanosoma cruzi; -10.4% in [5]. In addition, the Percent Effect is 12.1% in experiment [6]; -60.1% in the experiment filed under Homo sapiens; 8.37% in experiment [7]; 16.1% in [8]; -12.8% in [9].

In the case of `CCN(Cc1ccco1)C(=O)c1cc(OC)c2c(c1)OCCO2`, the Percent Effect is -1.97% in [1]; -2.63% in [2]; 6.68% in experiment [3]; 5.11% in [4]; -0.487% in the experiment on Trypanosoma cruzi; 3.55% in [5]. Besides, the Percent Effect in experiment [6] was 9.88%; in the experiment listed under Homo sapiens it was -7.24%; in experiment [7] it was 0%; in [8], 2.6%; in experiment [9], -1.38%.

As for `Cc1noc(CN2CCN(CC(C)O)CC2)n1` (stereo unspecified), the Percent Effect in experiment [1] was -0.907%; in experiment [2] it was 8.11%; in [3], -4.38%; in experiment [4], 4.09%; with Trypanosoma cruzi, 0.195%; in experiment [5], 1.25%. Also, the Percent Effect in experiment [6] was 9.21%; in the experiment filed under Homo sapiens it was -0.0675%; in [7] it was 6.93%; in experiment [8] it was 8.54%; in [9], -4.47%.

On to `Cc1cc(CN2CCc3nn(C(C)C)c(=O)cc3C2)no1`, for which the Percent Effect in experiment [1] is -6.46%; in [2], 0%; in [3], -5.64%; in experiment [4], 2.16%; in the experiment on Trypanosoma cruzi it was -0.781%; in experiment [5] it was 0.833%. Further, the Percent Effect in [6] was 14.1%; in the experiment filed under Homo sapiens, -0.957%; in experiment [7] it was 7.92%; in experiment [8], 8.54%; in experiment [9] it was -7.52%.

With `CN(C)C(=O)CN1C[C@@H]2CC[C@H](C1)N(Cc1cccc(Cl)c1Cl)C2`, the Percent Effect in [1] is 6.03%; in [2], 2.74%; in experiment [3], 1.3%; in [4] it was -0.255%; in the experiment on Trypanosoma cruzi, 2.58%; in [5], -19.6%. Further, the Percent Effect was determined as 22.5% in [6]; 14% in the experiment filed under Homo sapiens; 10.4% in experiment [7]; 25.9% in experiment [8]; 0.27% in experiment [9].

Regarding `CCOc1nnc(CN2CCOC(CNc3cccnn3)C2)s1` (stereo unspecified), the Percent Effect was -1.03% in experiment [1]; 20.8% in experiment [2]; -24.7% in experiment [3]; -0.385% in experiment [4]; 2.43% in the experiment on Trypanosoma cruzi; -3.92% in experiment [5]. For the same compound, the Percent Effect in experiment [6] was 11.8%; in the experiment filed under Homo sapiens, 10.6%; in experiment [7] it was 16.5%; in experiment [8] it was 7.32%; in experiment [9], -11.3%.

On to `Cc1nc(CNC(=O)Cn2nc(-c3ccc(F)cc3)oc2=O)cs1`, for which the Percent Effect in [1] is -2.4%; in experiment [2], 15.8%; in experiment [3] it was 10.4%; in experiment [4], 6.52%; in the experiment with Trypanosoma cruzi it was -1.32%; in experiment [5], -4.21%. The Percent Effect in [6] is 3.17%; in the experiment filed under Homo sapiens it was 8.37%; in [7], 7.35%; in [8] it was 12.2%; in experiment [9] it was -5.84%.

As for `OC(CN1CCN(Cc2ccc(F)c(F)c2)CC1)C1CC1` (stereo unspecified), the Percent Effect is -3.08% in [1]; 8.22% in experiment [2]; 2.45% in [3]; 0.902% in experiment [4]; 5.68% with Trypanosoma cruzi; -1.82% in experiment [5]. Further, the Percent Effect is 8.16% in experiment [6]; 13.1% in the experiment listed under Homo sapiens; 6.45% in [7]; 20% in [8]; -6.1% in experiment [9].

For the compound `O=C(CCc1cc2n(n1)CCCN(C(=O)c1ccccn1)C2)NC1CC1`, the Percent Effect is -2.88% in experiment [1]; 4.17% in experiment [2]; -1.28% in [3]; 15.3% in experiment [4]; 4.76% in the experiment with Trypanosoma cruzi; 21.2% in [5]. Moreover, the Percent Effect in experiment [6] was 7.89%; in the experiment listed under Homo sapiens it was -15.2%; in experiment [7], 4.21%; in [8], 5.13%; in [9] it was -4.34%.

On to `O=C(NCc1cc(=O)n2c(n1)CN(CC1CCOC1)CCC2)C1CC1` (stereo unspecified), for which the Percent Effect in [1] was 0.233%; in experiment [2], 2.74%; in experiment [3], -1.09%; in experiment [4] it was 5.91%; with Trypanosoma cruzi it was 6.35%; in experiment [5], -0.399%. The Percent Effect in [6] is 6.76%; in the experiment listed under Homo sapiens, -4.97%; in experiment [7], 3.12%; in experiment [8], 11.1%; in experiment [9] it was -3.69%.

For the compound `CCn1nnc2c1C(COC)CN(C(=O)Cc1cccs1)C2` (stereo unspecified), the Percent Effect in experiment [1] was -0.417%; in experiment [2], 5.41%; in [3] it was -1.12%; in experiment [4], -5.98%; in the experiment with Trypanosoma cruzi, -2.93%; in experiment [5], -2.5%. For the same compound, the Percent Effect in [6] is 17.8%; in the experiment filed under Homo sapiens, -0.944%; in experiment [7], 6.93%; in experiment [8] it was 8.54%; in experiment [9] it was 5.86%.
